# Screens: PubChem BioAssay, National Center for Advancing Translational Sciences (NCATS)
# Most compounds without a hit are left out; they make up all but 1.6% or so of the library.
# hERG WT inh: KCNH2 (human, wildtype) channel inhibition; Q12809; U2OS, BacMam KCNH2, thallium flux FluxOr; stronger effect = lower value; activity change, % at 1.84 µM; 340,000 compounds, 0.37% hits; AID 720551;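 active = maximum activity change below -70%; inconclusive = maximum activity change between -70% and -50%; inactive = maximum activity change above -50%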; also: % is scaled to controls: 0 for no effect and ±100 for the full control effect
# Target sequence (Q12809 whole entry, looked up): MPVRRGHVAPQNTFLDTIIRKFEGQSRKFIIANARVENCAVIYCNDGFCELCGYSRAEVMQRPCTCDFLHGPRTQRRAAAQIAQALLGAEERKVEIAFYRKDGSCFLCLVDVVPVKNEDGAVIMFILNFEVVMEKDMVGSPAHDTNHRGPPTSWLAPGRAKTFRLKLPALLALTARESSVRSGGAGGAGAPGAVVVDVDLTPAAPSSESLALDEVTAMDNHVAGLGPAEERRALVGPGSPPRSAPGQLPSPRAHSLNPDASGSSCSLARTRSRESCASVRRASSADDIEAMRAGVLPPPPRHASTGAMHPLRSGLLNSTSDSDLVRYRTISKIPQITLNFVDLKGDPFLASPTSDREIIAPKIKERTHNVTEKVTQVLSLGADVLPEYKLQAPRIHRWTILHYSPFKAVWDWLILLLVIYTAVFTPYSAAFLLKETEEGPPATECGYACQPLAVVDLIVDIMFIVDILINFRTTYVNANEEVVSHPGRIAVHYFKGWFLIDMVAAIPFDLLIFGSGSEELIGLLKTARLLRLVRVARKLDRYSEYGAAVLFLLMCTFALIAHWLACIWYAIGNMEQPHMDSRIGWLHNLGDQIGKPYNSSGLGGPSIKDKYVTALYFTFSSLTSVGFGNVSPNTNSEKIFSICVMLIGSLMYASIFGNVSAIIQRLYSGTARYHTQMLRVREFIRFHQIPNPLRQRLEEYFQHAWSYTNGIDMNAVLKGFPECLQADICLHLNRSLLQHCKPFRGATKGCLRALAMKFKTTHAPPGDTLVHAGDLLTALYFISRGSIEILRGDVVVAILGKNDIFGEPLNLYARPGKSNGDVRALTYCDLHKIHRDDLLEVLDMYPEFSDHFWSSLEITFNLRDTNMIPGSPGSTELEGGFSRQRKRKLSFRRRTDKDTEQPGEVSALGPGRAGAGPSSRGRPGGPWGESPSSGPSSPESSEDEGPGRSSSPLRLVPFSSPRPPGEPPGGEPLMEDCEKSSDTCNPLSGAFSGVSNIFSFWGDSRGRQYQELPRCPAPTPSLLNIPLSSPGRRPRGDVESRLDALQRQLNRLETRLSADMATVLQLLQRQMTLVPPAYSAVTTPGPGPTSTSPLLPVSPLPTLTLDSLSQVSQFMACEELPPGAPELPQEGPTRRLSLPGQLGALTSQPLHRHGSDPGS
#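 U2OS cells transduced with wild-type KCNH2 virus are loaded with FluxOr dye for 45 min, and thallium flux is measured in kinetic reads before and after stimulation buffer. Rate constants are normalized to DMSO controls.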
# pAkt inh: Akt phosphorylation inhibition. Neuro2A IGF-stimulated pAkt S473 HTRF, 20 min; stronger effect = lower value. AID 651550. 360,000 compounds, 0.32% hits. activity change, % for hits at 50 µM; in the data active = activity change below about -80%; inconclusive = mostly about -51% to -80%; also: % is scaled to controls: 0 for no effect and ±100 for the full control effect
#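 Neuro2A cells in DMEM with 0.5% FBS, overnight at 37 deg C, given compound at single 50 µM final, then IGF (6 nM final) for 20 min at 37 deg C. Lysed; phospho-Akt Ser473 by HTRF after 24 h, 665/615 ratio.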
# gsp antagonist: antagonizes gsp, the McCune-Albright syndrome mutation. gsp-mutant cells, cAMP HTRF, 30 min. Potency, µM (doses to about 76.9 µM), for inactives: at the highest dose activity change, negative = inhibition, actives largely listed as inhibitors. AID 624288. 340,000 compounds, 0.4% hits; calls by dose curve; cell line not stated here;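 also: intracellular cAMP measured with PDE inhibitor Ro 20-1724 present during compound exposure; potency is read from the fitted curve at half-maximal effect; % is scaled to controls: 0 for no effect and ±100 for the full control effect; nearly all actives have a fitted effect of over 65% in size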
#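 Cells in G418 medium, seeded 16-24 h, 37C; buffer exchange to DPBS + 1 mM CaCl2, 0.5 mM MgCl2, 0.05% BSA; cpds in DMSO + […] (300 uM stock), 30 min 37C; HTRF cAMP detection.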
# gsp ag: agonists of gsp mutant (McCune-Albright syndrome). gsp mutant cells, cAMP HTRF, 30 min. Potency, µM (doses to about 76.9 µM), for inactives: at the highest dose activation (cAMP increase), actives largely listed as activators. 340,000 compounds, 0.13% hits. AID 624287; active = well fitted activation curve with a large enough effect; inconclusive = small, poorly fitted or top-dose-only effect, or another doubt; inactive = no such curve, though single readings can be large or run the other way; cell line not stated here;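 also: phosphodiesterase inhibitor Ro 20-1724 added with compounds to block cAMP breakdown; potency is read from the fitted curve at half-maximal effect; nearly all actives have a fitted effect of over 60% in size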
#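 Cells in DMEM/10% FBS with G418 were pretreated with compounds in DMSO plus […] (300 uM stock) for 30 min at 37C. cAMP was measured by HTRF (cAMP-d2 plus anti-cAMP antibody-K) after 30 min at room temperature.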
# KCNH2 3.1 inh: KCNH2 3.1 (human) potassium channel inhibition; U2OS KCNH2 3.1, thallium flux FluxOr; stronger effect = lower value; activity change, % (tested at about 1.8 µM); 340,000 compounds, 0.95% hits;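 active = maximum activity change below -70%; inconclusive = maximum activity change from -70% to -50%; inactive = maximum activity change above -50%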;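 also: thallium influx rate constant from kinetic fluorescence after stimulation buffer; % is scaled to controls: 0 for no effect and ±100 for the full control effect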
#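 Virally transduced U2OS (3.1 isoform, 4 h infection in dark at RT) → overnight 37 C → FluxOr + Red40 in HBSS/HEPES, 45 min → stimulation buffer, 2 min kinetic read → rate constant vs DMSO controls.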
# Glioma ERSR ind: ER stress response induction in glioma; U87-MG GRP78 promoter luciferase reporter, 16 h; 420,000 compounds, 0.02% hits; Potency, µM, for inactives: at the highest dose activation, actives largely listed as activators; active = well fitted activation curve with a large enough effect; inconclusive = small, poorly fitted or top-dose-only effect; inactive = no such curve, though single readings can be large or run the other way; also: potency is read from the fitted curve at half-maximal effect; series mostly up to about 76 µM; % of control where 0% means no effect; nearly all actives have a fitted effect of over 35% in size
#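 Stably transfected U87-MG human glioma cells carrying a GRP78-based luminescent sensor were seeded at 1000 cells/well, pin-dosed with compounds and incubated 16 h. Luciferase reagent was then added, and end-point luminescence was read after 10 min at room temperature.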
# * = called active by the depositor; i = inactive; u = inconclusive; x = no result given; [ ] = another dose, or the depositor's remark.
SMILES,hERG WT inh,pAkt inh,gsp antagonist,gsp ag,KCNH2 3.1 inh,Glioma ERSR ind
O=C(C1CCCCC1)N1CCOc2ccc(CN3CCN(Cc4ccccn4)CC3)cc2C1,x,x,x,x,x,-1%
CC(=O)Nc1cccc(NC(=O)/C=C/c2ccc(S(=O)(=O)N3CCOCC3)cc2)c1,2,i,-7%,-18%[15.4 µM],-4,-2%
Cc1cccc(OCCCC(=O)O)c1,-15,i,3%,-30%,-5,-5%
COc1ccc(C(=O)Nc2ccc(N3CCOCC3)cc2)cc1S(=O)(=O)N1CCOCC1,-1,i,-5%,0%,2,-1%
COc1cc2c(NC3CCN(C)CC3)nc(N3CCCN(C)CC3)nc2cc1OCC1CCCCN1 (stereo not given),x,x,x,x,x,-6%
CCOc1ccc(CCNS(=O)(=O)c2cnc[nH]2)cc1OCC,-3,-132%*,19%,12%,11,-4%
CCOC(=O)N1CCN(c2nc(-c3ccc(F)cc3)cs2)CC1,-11,i,32µM*,-35%,-32,10%
C1=C/C(=C2/C=Cc3ccccc32)c2ccccc2N1,x,x,x,x,x,-5%
CC(=O)c1c(C)[nH]c(C(=O)Nc2cccc(S(=O)(=O)N(C)c3ccccc3)c2)c1C,0,i,32µM*,0%,0,-6%
Cc1ccc(Sc2ccc(CO)cc2[N+](=O)[O-])cc1,2,i,12%,10%[15.4 µM],7,6%
Cc1ccc(NC(=O)c2sc3nc(C)nc(N4CCN(c5ccccn5)CC4)c3c2C)c(C)c1,-8,i,u,10%[15.4 µM],-70*,-1%
N#Cc1c2n(c3c(=O)n(CC(=O)c4ccc(Br)cc4)cnc13)CCCC2,7,i,23%,12%,-10,-7%
CCOCCSc1nc2c(c(=O)[nH]c(=O)n2C)n1CCCc1ccccc1,0,-114%*,10%,0%,-11,-2%
O=C(NCc1ccco1)c1cc(NS(=O)(=O)c2cccc([N+](=O)[O-])c2)ccc1O,-152*,i,x,-8%[15.4 µM],-198*,-6%
CC(C)c1c(C(=O)NCCN2CCOCC2)cnn1-c1nccc(-c2ccco2)n1,x,x,x,x,x,5%
CCCC(CC)Sc1nc2c([nH]1)c(=S)n(C)c(=O)n2C (stereo not given),-92*,i,-7%,2%,-14,-1%
C=CCn1c(SCC(=O)Nc2ccc(OC)cc2)nnc1-c1cnccn1,-4,i,6%,12%,4,-4%
CNC(=O)Nc1ccccc1F,-241*,i,13%,-26%,7,-4%
Cc1ccc2nc(SCC(=O)N3CCC4(CC3)CC4C(=O)Nc3ccc(F)c(F)c3)[nH]c2c1 (stereo not given),x,x,x,x,x,4%
COC(=O)c1ccc(NC(=O)Nc2ccc(F)c(Cl)c2)cc1,-2,i,35µM*,0%,-8,1%
O=C(Cn1cnc2c(cnn2-c2ccc(F)cc2)c1=O)NCC1CCCO1 (stereo not given),12,i,9%,u,-1,3%
COc1ccc(-c2nc3cc(F)ccc3cc2CN(C(=O)c2cccs2)C2CC2)cc1,x,x,x,x,x,-3%
NC(=O)c1cccn1Cc1ccccc1Cl,-301*,u,11%,-19%,2,-5%
O=C(O)c1cc(N=Nc2ccc(-c3ccc(N=Nc4ccc(O)c(C(=O)O)c4)cc3)cc2)ccc1O,x,x,x,x,x,1%
CCC1NC(=S)NC(C)=C1C(=O)c1ccccc1 (stereo not given),2,i,2%,17%,-116*,-1%
SMILES,hERG WT inh,pAkt inh,gsp antagonist,gsp ag,KCNH2 3.1 inh,Glioma ERSR ind
CC1CN(CC(O)COc2ccc(C(C)C)cc2)CC(C)O1 (stereo not given),9,i,11%,24%,-2,-3%
O=C(NC1CCCCC1NC(=O)c1cccs1)c1cccs1 (stereo not given),-3,i,13%,13%,8,-3%
Cc1cc(CN2C(=O)c3ccccc3C2=O)cc(N2CCOCC2)c1,-294*,i,4%,7%,5,0%
C=CCn1cc(CN2CCC(C(=O)Nc3cccc(-c4cccc(F)c4)c3)CC2)c(C)n1,-6,i,5%,-23%,-49,-2%
Cc1ccc(N(Cc2cc3ccccc3[nH]c2=O)C(=O)c2ccco2)c(C)c1,3,-112%*,-10%,-2%,-4,-3%
Cc1ccc(Cc2cnc(NC(=O)c3ccco3)s2)cc1,0,i,-7%,-39%,9,-3%
COc1ccc(NC(=O)CSc2nc(=O)n(CCN3CCOCC3)c3c2CCCC3)c(OC)c1,12,i,-5%,3%,-120*,-3%
O=C(O)c1cccc(COc2ccc3c(c2)CCC3)c1,6,i,-6%,7%[15.4 µM],-112*,-16%
O=S(=O)(Nc1cccc(-c2ccc(N3CCCCCC3)nn2)c1)c1ccccc1F,-10,i,u,-4%,-6,12%
O=S(=O)(O)OCC1OC(COS(=O)(=O)O)(C2(OS(=O)(=O)O)OC(CO)C(OS(=O)(=O)O)C(OS(=O)(=O)O)C2OS(=O)(=O)O)C(OS(=O)(=O)O)C1OS(=O)(=O)O (stereo not given),x,x,x,x,x,-2%
O=C(Cn1cnc2ccccc2c1=O)Nc1nc2ccccc2s1,-3,i,4%,8%[15.4 µM],-97*,-1%
Cc1ccc(-n2c(=S)[nH]c3c(oc4ccccc43)c2=O)cc1,-1,i,10%,5.6µM*,3,-3%
O=C(Nc1ccnn1C1CCN(Cc2ccc(OC(F)F)cc2)CC1)C1CCCC1,-102*,i,-6%,-9%,-83*,-8%
O=C(CN1CCCC1)Nc1ccc(F)cc1,-3,i,8%,12%[15.4 µM],4,-5%
COC(=O)COc1ccc2c(-c3ccc(OC)cc3)cc(=O)oc2c1,u,i,-1%,10%,-79*,25µM*
Cc1csc(Sc2nc3c(c(=O)[nH]c(=O)n3C)n2Cc2ccccc2Cl)n1,3,i,40µM*,1%,-4,-6%
O=C(Nc1ccc(N2CCCC2)cc1)c1ccccc1F,-23,-85%*,-11%,0%,1,-2%
CC1(C)CC(=O)C2=C(C1)c1c(ccc3ccccc13)NC2c1cc([N+](=O)[O-])cc([N+](=O)[O-])c1O (stereo not given),0,i,32µM*,-10%[15.4 µM],3,0%
Cc1ccc(-n2cc(CNCCn3nc(C)cc3C)c(-c3ccc(F)cc3)n2)cc1,-29,i,-20%,18%,-79*,-5%
